Several values for one entry are separate records, joined by “and”; a condition that tells them apart may be missing. Equal entries are not always repeated. Inconclusive results are not listed. A call without a number means that no potency is given here. Where a structure was tested more than once in an assay, its records may differ in their call. Activity calls are given as the source filed them. Unless noted, calls follow the shape of the dose curve; as a rule, active = well fitted curve in the direction sought with a large enough effect in the repeat runs; inconclusive = weak or mixed curves; inactive = no such curve, though single readings can be large; an effect the other way counts as inactive or inconclusive.
Legend:
[1] = target: Thyrotropin-releasing hormone receptor (Homo sapiens) (UniProt P34981); experiment: qHTS assay to identify small molecule agonists of the thyrotropin-releasing hormone receptor (TRHR) signaling pathway (AID 1346891; calls by dose curve; also: series mostly up to about 58 µM)
Sequence of Thyrotropin-releasing hormone receptor (Homo sapiens) (P34981 whole entry, looked up): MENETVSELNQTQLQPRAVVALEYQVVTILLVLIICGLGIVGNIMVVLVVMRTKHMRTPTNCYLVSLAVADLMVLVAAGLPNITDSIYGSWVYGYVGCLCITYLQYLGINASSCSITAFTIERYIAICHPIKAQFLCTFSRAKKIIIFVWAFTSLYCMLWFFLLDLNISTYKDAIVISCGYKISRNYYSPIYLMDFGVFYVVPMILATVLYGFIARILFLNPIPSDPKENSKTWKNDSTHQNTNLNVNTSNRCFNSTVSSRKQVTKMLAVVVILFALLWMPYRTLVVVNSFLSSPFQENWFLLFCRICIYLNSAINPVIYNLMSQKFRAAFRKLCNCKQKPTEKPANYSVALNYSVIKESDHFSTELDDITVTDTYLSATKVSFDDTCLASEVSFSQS
How it was run: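 Agonist-mode intracellular calcium readout: kinetic fluorescence over 3 min at 1 s intervals after compound addition to TRHR-HEK293 cells (18 h seeded, 2 h dye-loaded at 37 C). Fifteen concentrations, triplicates.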

[2] = Human pregnane X receptor (PXR) small molecule agonists, qHTS cell viability counter screen (AID 1346977); also: nearly all actives have a fitted effect of over 50% in size; also: potency is read from the fitted curve at half-maximal effect
How it was run: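 Same-well viability read: CellTiter-Fluor added after 23 hr compound exposure, fluorescence measured 1 hr later. Cells were PXR-Luc HepG2 seeded at 2,000/well in 5% charcoal-stripped FBS medium, rested 5 hr before dosing at 37 C.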

[3] = Caspase-3/7 induction in HepG2 cells by small molecules, qHTS assay (AID 1346978); also: nearly all actives have a fitted effect of over 15% in size; also: potency is read from the fitted curve at half-maximal effect
How it was run: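 Caspase-3/7 induction was measured by Caspase-Glo 3/7 luminescence (30 min, room temperature) after a 17 hr compound exposure of wild-type HepG2 cells seeded at 2,000 per well and pre-incubated 5 hr.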

[4] = Caspase-3/7 induction in CHO-K1 cells by small molecules, qHTS cell viability counter screen (AID 1346979); also: nearly all actives have a fitted effect of over 35% in size; also: potency is read from the fitted curve at half-maximal effect
How it was run: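 Cytotoxicity counter screen: CellTiter-Fluor added to compound-treated wild-type CHO-K1 cells at 16 h (37C, 5% CO2), fluorescence measured 1 h later; same wells as caspase-3/7 measurement.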

[5] = Caspase-3/7 induction in CHO-K1 cells by small molecules, qHTS assay (AID 1346980); also: nearly all actives have a fitted effect of over 15% in size
How it was run: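 Luminescent Caspase-Glo 3/7 read (30min, room temperature) quantified apoptosis induction. Cells were wild-type CHO-K1, treated with compound for 17hr at 37 C and 5% CO2.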

[6] = Caspase-3/7 induction in HepG2 cells by small molecules, qHTS cell viability counter screen (AID 1346981); also: nearly all actives have a fitted effect of over 30% in size; also: potency is read from the fitted curve at half-maximal effect
How it was run: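 Steps: seed 2,000 HepG2 cells per well; incubate 5 hr at 37 C; pin-add compounds in DMSO; incubate 16 hr; add CellTiter-Fluor; after 1 hr at 37 C and 5% CO2, read fluorescence.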

[7] = target: Nuclear receptor subfamily 1 group I member 2 (Homo sapiens) (UniProt O75469); experiment: Human pregnane X receptor (PXR) small molecule agonists, qHTS assay (AID 1346982); also: nearly all actives have a fitted effect of over 35% in size; also: potency is read from the fitted curve at half-maximal effect
Sequence of Nuclear receptor subfamily 1 group I member 2 (Homo sapiens) (O75469 whole entry, looked up): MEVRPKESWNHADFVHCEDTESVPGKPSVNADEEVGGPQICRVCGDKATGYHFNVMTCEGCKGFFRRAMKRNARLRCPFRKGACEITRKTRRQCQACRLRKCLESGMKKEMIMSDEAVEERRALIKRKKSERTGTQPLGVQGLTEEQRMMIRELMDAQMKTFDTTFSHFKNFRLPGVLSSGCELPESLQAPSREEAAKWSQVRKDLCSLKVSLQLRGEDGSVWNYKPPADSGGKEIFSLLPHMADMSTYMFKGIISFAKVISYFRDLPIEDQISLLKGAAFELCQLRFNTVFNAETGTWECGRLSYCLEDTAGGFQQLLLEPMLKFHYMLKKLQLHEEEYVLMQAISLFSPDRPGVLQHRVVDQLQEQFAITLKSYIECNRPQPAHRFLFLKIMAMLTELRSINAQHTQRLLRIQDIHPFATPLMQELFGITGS
How it was run: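 Agonist mode qHTS: PXR-Luc HepG2 cells plated 5 hr before DMSO-dissolved compounds were pinned in, cultured 24 hr at 37 C, 5% CO2; ONE-Glo luminescence readout.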

[8] = target: Nuclear receptor subfamily 1 group I member 2 (Homo sapiens) (UniProt O75469); experiment: Human pregnane X receptor (PXR) activation by small molecules, qHTS assay (AID 1346985); also: nearly all actives have a fitted effect of over 40% in size; also: potency is read from the fitted curve at half-maximal effect
How it was run: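 DPX-2 cells (HepG2 co-transfected with a PXR response element and a CYP3A4-promoter luciferase construct) were seeded at 2,000 per well, rested 5 hr at 37C, then exposed to DMSO-dissolved compounds for 24 hr. Activation was read as luciferase luminescence.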

[9] = target: Nuclear receptor subfamily 1 group I member 2 (Rattus norvegicus) (UniProt Q9R1A7); experiment: Rat pregnane X receptor (rPXR) activation by small molecules, qHTS assay (AID 1346983); conditions: rPXR luciferase reporter cells, One-Glo luminescence, 24 h; max activation: stronger effect = higher value; also: nearly all actives have a fitted effect of over 20% in size; also: potency is read from the fitted curve at half-maximal effect
Sequence of Nuclear receptor subfamily 1 group I member 2 (Rattus norvegicus) (Q9R1A7 whole entry, looked up): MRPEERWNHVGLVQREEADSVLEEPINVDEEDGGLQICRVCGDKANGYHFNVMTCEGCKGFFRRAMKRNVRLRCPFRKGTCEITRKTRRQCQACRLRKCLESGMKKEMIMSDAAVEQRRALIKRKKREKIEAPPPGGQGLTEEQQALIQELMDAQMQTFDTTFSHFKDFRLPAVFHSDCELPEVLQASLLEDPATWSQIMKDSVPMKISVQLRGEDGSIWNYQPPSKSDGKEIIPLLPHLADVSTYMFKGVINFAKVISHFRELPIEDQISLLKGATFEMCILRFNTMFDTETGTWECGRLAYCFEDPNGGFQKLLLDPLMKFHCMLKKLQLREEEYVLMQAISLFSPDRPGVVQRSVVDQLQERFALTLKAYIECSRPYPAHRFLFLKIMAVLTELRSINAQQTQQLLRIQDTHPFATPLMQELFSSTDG
How it was run: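 Luminescent readout (One-Glo luciferase, 30 min room temperature) followed 24 hr compound treatment at 37 C of rPXR cells plated 2,000 per well and preincubated 5hr; qHTS format with compounds delivered in DMSO.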

[10] = target: Nuclear receptor subfamily 1 group I member 2 (Homo sapiens) (UniProt O75469); experiment: CYP3A4 induction through human pregnane X receptor (PXR) by small molecules, qHTS assay (AID 1346984); also: nearly all actives have a fitted effect of over 40% in size
How it was run: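 Steps: seed DPX-2 cells, 5 hr at 37C; pin-transfer compounds; 24 hr at 37C; add Luciferin-IPA (3uM final), 3 hr at 37C; add One-Glo, 30 min RT; read luminescence.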

Structure (SMILES)	Potency [1]	Potency [2]	Potency [3]	Potency [4]	Potency [5]	Potency [6]	Potency [7]	Potency [8]	max activation [9]	Potency [10]	Potency [9]
O=CCc1ccccc1	inactive	inactive	inactive	inactive	inactive	inactive	inactive	–	–	–	–
CC(CCC(=O)O)(c1ccc(O)cc1)c1ccc(O)cc1	inactive	inactive	inactive	inactive	inactive	inactive	inactive	–	–	–	–
c1ccc2c(c1)c1cccc3ccc4cccc2c4c31	inactive	inactive	inactive	inactive	inactive	inactive	inactive	–	–	–	–
COc1c(Cl)c(Cl)c(Cl)c(Cl)c1Cl	inactive	inactive	inactive	inactive	inactive	inactive	inactive	–	–	–	–
Cc1ccc2c(n1)Oc1ccc(C(C)C(=O)OCC(=O)N(C)C)cc1C2 (centres undefined)	inactive	inactive	inactive	inactive	inactive	inactive	21.1 µM (active) and 11.9 µM (active)	–	–	–	–
COC(=O)CCC(=O)OC	inactive	inactive	inactive	inactive	inactive	inactive	56 µM (active) and inactive	–	–	–	–
COc1cc([C@@H]2c3cc4c(cc3[C@H](O)[C@H]3COC(=O)[C@H]23)OCO4)cc(OC)c1OC	inactive	inactive	inactive	8.6 nM (active) and 21.1 nM (active)	inactive	–	48.5 nM (active)	14.1 µM (active)	–	–	–
CCOCCOCCO	inactive	inactive	inactive	inactive	inactive	inactive	inactive	–	–	–	–
COC(C)COC(C)COC(C)CO (centres undefined)	inactive	inactive	inactive	inactive	inactive	inactive	inactive	–	–	–	–
O=C(/C=C/c1ccccc1)OCc1ccccc1	inactive	inactive	inactive	inactive	inactive	inactive	inactive	inactive	-0.887% (inactive)	–	–
OC1CCCCCCCCCCC1	inactive	inactive	inactive	inactive	inactive	inactive	61.7 µM (active) and inactive	–	–	–	–
COc1ccc(C(=O)CC(=O)c2ccc(C(C)(C)C)cc2)cc1	inactive	inactive	inactive	inactive	inactive	inactive	65.8 µM (active) and inactive	inactive	-2.2% (inactive)	inactive	–
CN1C(C(=O)Nc2ccccn2)=C(O)c2ccccc2S1(=O)=O	inactive	inactive	inactive	inactive	inactive	inactive	–	inactive	-2.52% (inactive)	inactive	–
C#C[C@]1(O)CC[C@H]2[C@@H]3CCc4cc(OC)ccc4[C@H]3CC[C@@]21C	inactive	inactive	inactive	27.3 µM (active) and 18.8 µM (active)	inactive	inactive	21.7 µM (active) and 18.8 µM (active)	–	4.03% (inactive)	inactive	–
CNCCCC12CCC(c3ccccc31)c1ccccc12	inactive	27.3 µM (active)	27.3 µM (active)	61.1 µM (active) and inactive	inactive	61.1 µM (active)	–	–	–	–	–
O=P(O)(O)O	inactive	inactive	inactive	inactive	inactive	inactive	–	–	-4.8% (inactive)	–	–
O=Cc1ccccc1O	inactive	inactive	inactive	inactive	inactive	inactive	inactive	–	–	–	–
CCC(C)OC(=O)c1ccc(O)cc1 (centres undefined)	inactive	inactive	inactive	inactive	inactive	inactive	69 µM (active) and 54.5 µM (active)	–	–	–	–
CCCCNS(=O)(=O)c1ccccc1	inactive	inactive	inactive	inactive	inactive	inactive	–	–	–	–	–
O=C(O)c1ccccc1Nc1cccc(C(F)(F)F)c1	inactive	inactive	inactive	inactive	inactive	inactive	30.6 µM (active) and inactive	–	–	–	–
Nc1ncn([C@@H]2O[C@H](CO)[C@@H](O)[C@H]2O)c(=O)n1	inactive	3.06 µM (active) and 3.76 µM (active)	inactive	2.17 µM (active) and 2.98 µM (active)	inactive	1.72 µM (active) and 2.98 µM (active)	4.33 µM (active) and 10.6 µM (active)	inactive	-11.1% (inactive)	inactive	–

Structure (SMILES)	Potency [1]	Potency [2]	Potency [3]	Potency [4]	Potency [5]	Potency [6]	Potency [7]	Potency [8]	max activation [9]	Potency [10]	Potency [9]
c1ccncc1	inactive	inactive	inactive	inactive	inactive	inactive	inactive	–	–	–	–
CCCc1c(OCCCCc2nn[nH]n2)ccc(C(C)=O)c1O	inactive	inactive	inactive	inactive	inactive	inactive	61.1 µM (active) and inactive	–	–	–	–
c1ccc2cc(Nc3ccc(Nc4ccc5ccccc5c4)cc3)ccc2c1	inactive	inactive	inactive	inactive	inactive	inactive	inactive	–	–	–	–
CCCCOCCOCCOCCO	inactive	inactive	inactive	inactive	inactive	inactive	inactive	–	–	–	–
O=CCCCC=O	inactive	inactive	inactive	inactive	inactive	inactive	inactive	inactive	4.17% (inactive)	inactive	–
C/C=C/C(=O)O	inactive	inactive	inactive	inactive	inactive	inactive	inactive	–	–	–	–
CCCCC/C=C/C=C/C=O	inactive	inactive	inactive	inactive and 61.1 µM (active)	inactive	inactive	inactive and 61.1 µM (active)	–	–	–	–
C=C(C)C(=O)OCCOC(=O)C(=C)C	inactive	inactive	inactive	inactive	inactive	inactive	inactive	–	–	–	–
CC(C)(C)NC(=O)[C@H]1CC[C@H]2[C@@H]3CC[C@H]4NC(=O)C=C[C@]4(C)[C@H]3CC[C@]12C	inactive	inactive	inactive	inactive	inactive	inactive	48600 nM (active)	inactive	-2.95% (inactive)	inactive	–
C=CC(C)(CCC=C(C)C)OC(C)=O (centres undefined)	inactive	inactive	inactive	inactive	inactive	inactive	inactive	–	–	–	–
CCCC(=O)O	inactive	inactive	inactive	inactive	inactive	inactive	inactive	inactive	-1.54% (inactive)	inactive	–
Cc1c(OCC(F)(F)F)ccnc1CS(=O)c1nc2ccccc2[nH]1 (centres undefined)	inactive	inactive	inactive	–	inactive	inactive	–	–	–	–	–
Cc1ccc(C(=O)c2cc(O)c(O)c([N+](=O)[O-])c2)cc1	inactive	21.7 µM (active)	inactive	43.3 µM (active)	inactive	43.3 µM (active)	–	–	–	–	–
COc1cccc2c1C(=O)c1c(O)c3c(c(O)c1C2=O)C[C@@](O)(C(=O)CO)C[C@@H]3O[C@H]1C[C@H](N)[C@H](O)[C@H](C)O1	inactive	1.72 µM (active) and 6.68 µM (active)	5.96 µM (active)	9.67 µM (active) and 21.1 µM (active)	inactive	3.85 µM (active) and 11.9 µM (active)	inactive	inactive	-0.0344% (inactive) and 3.76% (inactive)	inactive	–
COC(=O)c1ccccc1	inactive	inactive	inactive	inactive	inactive	inactive	inactive	–	–	–	–
OC[C@H]1O[C@@H]2O[C@H]3[C@H](O)[C@@H](O)[C@@H](O[C@H]4[C@H](O)[C@@H](O)[C@@H](O[C@H]5[C@H](O)[C@@H](O)[C@@H](O[C@H]6[C@H](O)[C@@H](O)[C@@H](O[C@H]7[C@H](O)[C@@H](O)[C@@H](O[C@H]8[C@H](O)[C@@H](O)[C@@H](O[C@H]1[C@H](O)[C@H]2O)O[C@@H]8CO)O[C@@H]7CO)O[C@@H]6CO)O[C@@H]5CO)O[C@@H]4CO)O[C@@H]3CO	inactive	inactive	inactive	inactive	inactive	inactive	inactive	inactive	-2.34% (inactive)	inactive	–
CC1=CCC(C(C)(C)O)CC1 (centres undefined)	inactive	inactive	inactive	inactive	inactive	inactive	54.8 µM (active) and inactive	inactive	-1.16% (inactive)	inactive	–
C#C[C@]1(O)CC[C@H]2[C@@H]3CCC4=Cc5oncc5C[C@]4(C)[C@H]3CC[C@@]21C	inactive	inactive	inactive	43.3 µM (active) and 26.6 µM (active)	inactive	inactive	30.6 µM (active) and 29.8 µM (active)	inactive	–	inactive	7.94 µM (active)
NNc1ccc(C(=O)O)cc1	–	inactive	inactive	inactive	inactive	inactive	43.9 nM (active) and 27.6 nM (active)	–	–	–	–
CCC(C)(O)CCCC(C)C (centres undefined)	–	inactive	inactive	inactive	inactive	inactive	inactive	–	–	–	–
Nc1ccc(Nc2ccccc2)cc1	–	30.3 µM (active) and 39.8 µM (active) and 30.6 µM (active)	inactive	53.9 µM (active) and 43.3 µM (active) and 48.6 µM (active)	inactive	42.8 µM (active) and 34.4 µM (active) and 48.6 µM (active)	24.1 µM (active) and 19.3 µM (active) and 34.4 µM (active)	–	–	–	–

— PubChem BioAssay (Tox21)
